# PubChem BioAssay (NCI)
# The panel holds about 79,000 compounds, 15% with a hit somewhere; the sample as a whole holds those more often. Unmarked numbers belong to inactive results. The source made the active and inactive calls. No stated cut-off is given here; in the data, active means growth inhibition above about 70%; inactive means the rest.
# Legend:
# [1] = NCI Yeast Anticancer Drug Screen. Data for the rad50 strain (AID 155);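 further: 0% = growth of vehicle-only cultures of the same strain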; settings: S. cerevisiae rad50 strain growth inhibition; at 50.0 µM; hits give high values
# Outline: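 Cells are treated with compound, grown, and their growth is then scored against vehicle-only cultures of the same repair-deficient yeast strain.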
# [2] = NCI Yeast Anticancer Drug Screen. Data for the mec2-1 strain (AID 157); settings: S. cerevisiae mec2-1 strain, at 50.0 µM, hits give high values
# Outline: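 Mutant yeast (mec2-1) grown with compound; growth inhibition relative to vehicle control reported.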
# [3] = NCI Yeast Anticancer Drug Screen. Data for the sgs1 mgt1 strain (AID 161);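 further: 0% = growth of cultures given vehicle only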; settings: S. cerevisiae sgs1 mgt1 strain, at 50.0 µM, hits give high values
# Outline: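 This yeast growth screen uses a strain with defined DNA-repair lesions; compound-treated growth is compared with vehicle-treated growth.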
# [4] = NCI Yeast Anticancer Drug Screen. Data for the cln2 rad14 strain (AID 165);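 further: 0% = growth equal to vehicle treated cultures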; settings: S. cerevisiae cln2 rad14 strain, at 50.0 µM, hits give high values
# Outline: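 Readout is yeast growth inhibition versus vehicle-treated controls, using a strain with cln2 and rad14 alterations exposed to compound.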
# [5] = NCI Yeast Anticancer Drug Screen. Data for the bub3 strain (AID 167); settings: S. cerevisiae bub3 mutant strain, at 50.0 µM, hits give high values
# Outline: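 Part of a panel of yeast mutants defective in DNA damage repair or cell cycle regulation. Each strain is grown with compound, and inhibition is calculated relative to solvent-treated cultures.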
# [6] = NCI Yeast Anticancer Drug Screen. Data for the mlh1 rad18 strain (AID 175); settings: S. cerevisiae mlh1 rad18 strain growth inhibition; at 50.0 µM; hits give high values
# Outline: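 Genetically defined yeast (DNA repair-deficient) exposed to compounds; growth inhibition determined relative to vehicle.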
SMILES,growth inhibition [1],growth inhibition [2],growth inhibition [3],growth inhibition [4],growth inhibition [5],growth inhibition [6]
Cc1cc(C)c(NC(=O)Nc2ccc(C(Cl)(Cl)Cl)cc2)c(C)c1,4.9%,11.5%,8.8%,7%,2.9%,2.8%
CONCC(=O)c1ccc(SC)cc1,-18.4%,0.6%,-13.8%,-21.8%,-9.7%,0%
CC(C)=C1CCC(CN(C)C)C1=O (stereo not drawn),30.4%,4.7%,35%,5.35%,-18.9%,7.55%
O=C(NC(Nc1ccc(F)cc1)(C(F)(F)F)C(F)(F)F)C(C(F)(F)F)C(F)(F)F,87.4% (active),88.6% (active),91.8% (active),92.2% (active),90.7% (active),93.2% (active)
COc1ccc(/C(=N/NC(=O)NN)C(c2ccc(OC)cc2)C2(O)CNc3c(Cl)cc(Cl)cc32)cc1 (stereo not drawn),1.75%,14.4%,-9.15%,-16.4%,16.4%,12.7%
COc1ccc2nccc(/C=C/CC3CCN(C(C)=O)CC3)c2c1,31.8%,29.4%,88.2% (active),45.6%,31.6%,74.8% (active)
O=C1/C(=C/c2ccco2)SC(=S)N1C1c2ccccc2Oc2ccccc21,25%,6.65%,67.2%,45.6%,-0.4%,24.8%
CC(C)(C)C1=CC(=O)OC1(Cl)C(C)(C)C (stereo not drawn),-0.65%,6.8%,-1.05%,8.8%,13.8%,-9.05%
O=[N+]([O-])C(=C(N1CCOCC1)N1CCOCC1)/C(Cl)=C(\Cl)Br,-19.2%,-1.1%,-0.6%,-14.1%,4.5%,2.55%
Cc1ccc(S(=O)(=O)N2CCC[C@@H]2C(=O)O[C@@H]2CCC3CC=CC32)cc1 (stereo partly drawn),3.65%,-17.3%,10.2%,-1.8%,-12.3%,-0.1%
N#C/C1=C(\C#N)CCC2(C#N)C3C=CC(O3)C2(C#N)CC1 (stereo not drawn),14.9%,12.6%,-0.65%,13.3%,8.45%,23.1%
CCOC(=O)C1(C)CCCC1=O (stereo not drawn),13.8%,-8.6%,3.95%,6.95%,2.6%,-0.4%
c1ccc2c(c1)CCCN2c1ncnc2ccccc12,-10.2%,-8.45%,-2.8%,-62.6%,15.6%,-7.4%
COc1ccc(-n2cnc3c(cnn3C3OC(CO)C(O)C3O)c2=O)cc1 (stereo not drawn),8.7%,2.95%,8.45%,23.3%,-4.25%,3.3%
[N-]=[N+]=NC1(Cc2ccccc2)C(=O)Nc2ccccc2C1=O (stereo not drawn),0.8%,-10.1%,-19.4%,4.2%,-5.65%,-16%
CC(C)(C)OC(=O)N(CCNS(=O)(=O)c1cccc2cnccc12)CCC(=O)ON1C(=O)CCC1=O,4.7%,-0.2%,17.8%,14.7%,23.3%,6.35%
CCSC(SCC)C(O)C(O)C(O)C(C)O (stereo not drawn),31.8%,1.55%,4%,-34.1%,-5.05%,6.55%
Cc1cc(C)c(S(=O)(=O)Nc2ccccc2F)c(C)c1,40.1%,30.7%,62.9%,7.3%,29.4%,56.9%
O/N=C/C(=Nc1ccc2ccccc2c1)NO,41%,3.25%,-4.5%,-18.2%,-8.45%,23.5%

SMILES,growth inhibition [1],growth inhibition [2],growth inhibition [3],growth inhibition [4],growth inhibition [5],growth inhibition [6]
Cc1cc(S(=O)(=O)O)c(NC(=O)C(=O)C2C=CCS2(=O)=O)cc1Cl (stereo not drawn),-5.2%,-20.8%,-8.65%,1.8%,-8.15%,-8.85%
C/C(CC(=O)Nc1ccc([N+](=O)[O-])cc1)=N/N=C(N)N,-4.25%,-16%,-8.6%,17.1%,-10.8%,2.6%
ClC(Cl)(Cl)C(Cl)(Cl)C(Cl)(Cl)Cl,42.1%,14.8%,16%,-19.4%,6.75%,24.3%
Clc1ccccc1SSc1ccccc1Cl,21.4%,23.9%,22.2%,-9.2%,28.1%,29.9%
ClCCCCSC1CCCCC1,-5.7%,-9.15%,-5.4%,-3.1%,0.6%,-25.1%
c1ccc2c(c1)Nc1nc3ccccc3nc1N2,-40%,-5.7%,-33.8%,15.8%,-8%,16.9%
COc1ccc(C(=O)CCN(C)C)c2ccccc12,-9.1%,-19.8%,-17.1%,9.7%,-20.3%,17.5%
COC1CCC2(C)C3CCC4C(=CCC5C(C)(C)C(=O)CCC45C)CC3(C)CCC2C1(C)C (stereo not drawn),16.3%,-11.3%,-8.55%,-12.8%,-2.2%,-12.1%
O=C(COc1ccccc1)OCCCl,-7.8%,-15.3%,-15.4%,-67.5%,-25.8%,-75.9%
N/C(=N/N=C/C1CCCCC1)NO,0.95%,-9.25%,-24.1%,3.4%,-13.9%,13.6%
CNC(=S)NNC(=O)c1ccncc1,11.4%,10.7%,13.6%,18.6%,-0.65%,13.3%
CS(=O)(=O)c1ccc(/C=C2/C=Cc3ccccc32)cc1,19.1%,13.2%,6.35%,15.4%,30.2%,14.7%
Nc1nc(SCCCc2ccccc2)c2[nH]cnc2n1,7.95%,-2.9%,-3.4%,25.1%,31.6%,-6.55%
NNC(=O)C(CSC(c1ccccc1)(c1ccccc1)c1ccccc1)NC(=O)OCc1ccccc1 (stereo not drawn),87.1% (active),86% (active),94.8% (active),83.6% (active),89% (active),95.2% (active)
O=C(CNC(=O)C(CCC(=O)OCc1ccccc1)NC(=O)OCc1ccccc1)NCC(=O)Oc1ccc([N+](=O)[O-])cc1 (stereo not drawn),25.1%,13.6%,10.3%,9.3%,4%,18.1%
CN(C)CC(C)(C)CO,7.2%,-0.2%,3.85%,9.25%,-9.1%,4.95%
CCOC(=O)Cn1c(=O)n(C)c(=O)c2c1ncn2Cc1ccccc1,0.7%,-31.2%,-14.3%,-4.25%,9.5%,-14.4%
O=C(O)C1Cc2c([nH]c3ccccc23)C=N1 (stereo not drawn),27.9%,11.9%,-2.3%,22.2%,16.4%,33.8%
COc1ccc2c(c1)N1CCc3cc(OC)c(OC)cc3C1C2 (stereo not drawn),15.8%,-5.15%,25.2%,9.5%,25%,34.4%
